A selection: hits, their analogues and other compounds. The true share with any hit is near 0.9%.
gsp antag: qHTS for Antagonists of gsp, the Etiologic Mutation Responsible for Fibrous Dysplasia/McCune-Albright Syndrome: qHTS. AID 624288, 2012. Potency, µM (series often up to 76.9 µM), for inactives: top-dose activity change, negative = inhibition, usual class: inhibitors. gsp-mutant cells, cAMP HTRF, 30 min. hit rate 0.4% among 340,000; calls by dose curve; cell line not stated here;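 also: intracellular cAMP measured with PDE inhibitor Ro 20-1724 present during compound exposure; potency is read from the fitted curve at half-maximal effect; % is scaled to controls: 0 for no effect and ±100 for the full control effect; nearly all actives have a fitted effect of over 65% in size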
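G418-selected cells were plated in DMEM/10% FBS for 16-24 h at 37C, then treated with compounds plus the PDE inhibitor […] (300 uM solution added) for 30 min at 37C. Intracellular cAMP was measured by HTRF after 30 min lysis at room temperature.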
RXFP1 ag: qHTS Assay for Agonists of the Relaxin Receptor RXFP1; AID 2676, 2010; HEK293T-RXFP1 cAMP TR-FRET, 30 min; response scale: percent of porcine relaxin response, buffer zero; hit rate 0.3% among 370,000; Potency, µM (titrated, usually from 57.5 µM), for inactives: top-dose activation, usual class: activators; Relaxin receptor 1 (Homo sapiens), Q9HBX9; active = well fitted activation curve with a large enough effect; inconclusive = small, poorly fitted or top-dose-only effect; also: potency is read from the fitted curve at half-maximal effect; % is scaled to controls: 0 for no effect and ±100 for the full control effect; nearly all actives have a fitted effect of over 60% in size
Target sequence (Q9HBX9 whole entry, looked up): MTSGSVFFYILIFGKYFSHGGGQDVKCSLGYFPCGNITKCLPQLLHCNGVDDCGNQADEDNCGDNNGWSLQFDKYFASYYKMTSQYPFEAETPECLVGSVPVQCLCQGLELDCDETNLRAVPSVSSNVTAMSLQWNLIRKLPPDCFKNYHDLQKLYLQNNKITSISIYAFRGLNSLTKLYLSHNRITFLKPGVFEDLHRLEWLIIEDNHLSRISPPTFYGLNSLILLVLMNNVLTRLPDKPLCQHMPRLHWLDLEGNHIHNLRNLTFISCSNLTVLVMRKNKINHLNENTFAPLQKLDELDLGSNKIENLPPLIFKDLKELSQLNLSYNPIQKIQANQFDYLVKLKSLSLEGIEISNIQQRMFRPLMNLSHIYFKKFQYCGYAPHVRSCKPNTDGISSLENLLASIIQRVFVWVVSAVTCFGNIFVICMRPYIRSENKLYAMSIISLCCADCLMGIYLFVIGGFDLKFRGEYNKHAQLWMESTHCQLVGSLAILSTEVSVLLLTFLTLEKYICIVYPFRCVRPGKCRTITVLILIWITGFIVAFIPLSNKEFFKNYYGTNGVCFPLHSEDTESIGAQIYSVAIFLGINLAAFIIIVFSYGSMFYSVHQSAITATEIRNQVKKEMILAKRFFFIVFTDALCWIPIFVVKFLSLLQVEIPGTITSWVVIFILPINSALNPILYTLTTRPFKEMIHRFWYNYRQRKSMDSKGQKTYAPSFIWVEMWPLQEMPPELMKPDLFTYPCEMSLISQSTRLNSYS
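HEK293 cells stably expressing RXFP1, treated 30 min at 37C with compounds plus PDE4 inhibitor Ro 20174; cAMP measured by HTRF TR-FRET. Normalized to buffer and 29 nM porcine relaxin; EC50 by Hill fit.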
RXFP1 antag: qHTS Assay for Antagonists of the Relaxin Receptor RXFP1; hit rate 0.59% among 350,000; HEK293-RXFP1, relaxin-stimulated cAMP HTRF, 30 min; stronger effect = lower value; activity change, negative = inhibition, % at 57.5 µM; Relaxin receptor 1 (Homo sapiens), Q9HBX9;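 active = activity change of -60% or lower, but not beyond a set lower limit; inconclusive = change between -60% and -40%, or beyond the set limit; inactive = change above -40%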; also: % is scaled to controls: 0 for no effect and ±100 for the full control effect
gsp agonist: qHTS for Agonist of gsp, the Etiologic Mutation Responsible for Fibrous Dysplasia/McCune-Albright Syndrome: qHTS | gsp mutant cells, cAMP HTRF, 30 min | Potency, µM (titrated, usually from 76.9 µM), inactives show at the highest dose activation (cAMP increase), hits mostly activators | hit rate 0.13% among 340,000 | AID 624287, 2012; active = well fitted activation curve with a large enough effect; inconclusive = small, poorly fitted or top-dose-only effect, or another doubt; inactive = no such curve, though single readings can be large or run the other way; cell line not stated here;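 also: phosphodiesterase inhibitor Ro 20-1724 added with compounds to block cAMP breakdown; potency is read from the fitted curve at half-maximal effect; nearly all actives have a fitted effect of over 60% in size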
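Cells in DMEM/10% FBS with G418 were pretreated with compounds in DMSO plus […] (300 uM stock) for 30 min at 37C. cAMP was measured by HTRF (cAMP-d2 plus anti-cAMP antibody-K) after 30 min at room temperature.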
Active calls of the source: *; [ ] = another dose, or the depositor's remark.

How did Cc1c(Cl)cccc1NC(c1ccc(F)cc1)c1nnc(-c2ccccc2)o1 (stereo unspecified) do in these assays?
RXFP1 ag: 1.6%

Results for COc1ccc(CNC(=O)c2cc3cccc4c3n2CC(C)S4)cc1OC (stereo unspecified) ?
RXFP1 ag: 19.6%; RXFP1 antag: -24.3

What do the screens show for `Clc1ccccc1OCCN1CCC(Cc2ccccc2)CC1`?
gsp antag: 14.1%; RXFP1 ag: 4.2%; RXFP1 antag: -22.4; gsp agonist: -30.7%

What do the screens show for `OCCCNc1cc(-c2ccccc2)nc2cc(-c3ccc(F)cc3)nn12`?
gsp antag: 35.5µM*; RXFP1 ag: 4.4%; RXFP1 antag: 11.4; gsp agonist: -1.4%

Results for O=S(=O)(O)OCC1OC(OC2(COS(=O)(=O)O)OC(COS(=O)(=O)O)C(OS(=O)(=O)O)C2OS(=O)(=O)O)C(OS(=O)(=O)O)C(OS(=O)(=O)O)C1OS(=O)(=O)O (stereo unspecified) ?
RXFP1 antag: 19.1

What do the screens show for `COc1cc(N2C(=O)C=CC2=O)ccc1N1C(=O)C=CC1=O`?
gsp antag: 50.1µM*; RXFP1 antag: inconclusive; gsp agonist: -0.1%

How did Cc1ccc(CC(=O)Nc2c(C(=O)N3CCN(c4ccccc4)CC3)oc3ccccc23)cc1 do in these assays?
RXFP1 ag: -0.7%; RXFP1 antag: -13.0

What do the screens show for `COC(=O)c1c(NC(C)=O)sc2c1CCN(Cc1ccccc1)C2`?
gsp antag: -2.3%; RXFP1 ag: 5.1%; RXFP1 antag: -0.4; gsp agonist: inconclusive

How did CCC1SC(=NC(=O)c2ccc(Cl)c(Cl)c2)NC1=O (stereo unspecified) do in these assays?
gsp antag: 12.6µM*; RXFP1 ag: -0.8%; RXFP1 antag: -11.5; gsp agonist: 1.7%

How did CCn1nc(C)cc1-c1nnc(Sc2ncc([N+](=O)[O-])s2)n1C do in these assays?
gsp antag: 10.8%; RXFP1 ag: 1.5%; RXFP1 antag: -72.8*; gsp agonist: 7.9%

How did Cc1c(C2=CCN(S(=O)(=O)c3cccc(Cl)c3)CC2)c2ccccc2n1CC(=O)N1CCCC1 do in these assays?
RXFP1 ag: 2.3%; RXFP1 antag: -5.4

Results for COc1ccc(-c2noc(-c3ccc(NCc4ccco4)c([N+](=O)[O-])c3)n2)cc1 ?
RXFP1 ag: -0.5%

How did Cc1ccc(OC(F)F)c(NC(=O)Nc2cccc(C(F)(F)F)c2)c1 do in these assays?
gsp antag: 35.5µM*; RXFP1 ag: 0.2%; RXFP1 antag: -30.1; gsp agonist: -0.6%

Results for Cc1ccc(S(=O)(=O)Nc2ccccc2C(=O)Nc2nc(-c3ccc(F)cc3)cs2)cc1 ?
gsp antag: -55.6%; RXFP1 ag: -1.4%; gsp agonist: -3.1%

What do the screens show for `CCOc1ccc(/C(O)=C2/C(=O)C(=O)N(c3ccccn3)C2c2ccc(F)cc2)c(C)c1` (stereo unspecified)?
gsp antag: 11.0%; RXFP1 ag: 0.0%; RXFP1 antag: 12.2; gsp agonist: 15.8µM*

How did O=[N+]([O-])c1cccc(-c2nc3ccc([N+](=O)[O-])cc3[nH]2)c1 do in these assays?
gsp antag: -25.2%; RXFP1 ag: 18.7%; RXFP1 antag: 5.8; gsp agonist: inconclusive

Results for COc1ccc(C2C=C(c3ccccc3)Nc3nc(NC(=O)c4ccc(C)cc4)nn32)cc1 (stereo unspecified) ?
RXFP1 ag: -0.5%; RXFP1 antag: -3.9

How did COCCCn1c(=N)c(C(=O)NCc2cccnc2)cc2c(=O)n3cccc(C)c3nc21 do in these assays?
RXFP1 ag: inconclusive; RXFP1 antag: 0.0

Results for Cc1ccc(C(=O)Nc2ccc(C(=O)O)cc2)cc1S(=O)(=O)N1CCC(C)CC1 ?
RXFP1 ag: 0.4%

Results for Cn1c(=O)c2[nH]c(CCCc3ccc([N+](=O)[O-])cc3)nc2n(C)c1=O ?
gsp antag: 8.4%; RXFP1 antag: 9.9; gsp agonist: 15.8µM*

How did COCCNC(=O)c1ccc(-n2c(-c3ccccc3)cc3c2CCC(C)C3)cc1 (stereo unspecified) do in these assays?
RXFP1 ag: -1.5%; RXFP1 antag: -70.7*

Results for Cc1c(Cl)cccc1NC(=O)CN1C(=O)CSc2ccc(S(=O)(=O)N3CCCC3)cc21 ?
RXFP1 ag: -2.2%; RXFP1 antag: -3.7

Results for COc1ccc(C(=O)Nc2nc3n(n2)C(c2ccc(Cl)cc2)C=C(c2ccccc2)N3)cc1OC (stereo unspecified) ?
RXFP1 ag: 20µM*; RXFP1 antag: -9.8

How did CC(C)c1ccc(N(C(=O)c2snc(C(N)=O)c2N)C(C(=O)NCC2CCCO2)c2ccc(N(C)C)cc2)cc1 (stereo unspecified) do in these assays?
gsp antag: inconclusive; RXFP1 ag: inconclusive; RXFP1 antag: -74.4*; gsp agonist: -1.0%[15.4 µM]

What do the screens show for `Cc1cccc(C(=O)OC(C)C(=O)NC(=O)NC2CCCCC2)c1O` (stereo unspecified)?
gsp antag: 14.7%; RXFP1 ag: 1.5%; RXFP1 antag: -11.1; gsp agonist: inconclusive

What do the screens show for `CC(=O)Nc1ccc(NS(=O)(=O)c2cc([N+](=O)[O-])ccc2C)cc1`?
RXFP1 ag: 2.1%; RXFP1 antag: -3.7; gsp agonist: 6.9%[15.4 µM]

What do the screens show for `Cc1ccnc(NC(=O)c2cccc(S(=O)(=O)Nc3ccc(C)cc3C)c2)c1`?
gsp antag: -24.2%; RXFP1 antag: -77.2*; gsp agonist: inconclusive

How did Cc1cc(C)c(/C=C/c2onc(C)c2S(=O)(=O)N2CCC(C(=O)Nc3ccc(Cl)c(C(F)(F)F)c3)CC2)c(C)c1 do in these assays?
RXFP1 ag: -2.2%; RXFP1 antag: 6.9

Results for Cc1ccc(CNC(=O)CN(C)S(=O)(=O)c2ccc3c(c2)n(C)c(=O)c(=O)n3C)cc1 ?
gsp antag: -3.0%; RXFP1 ag: 9.8%; RXFP1 antag: -68.4*; gsp agonist: 17.5%

How did O=C(Nc1ccncc1)c1ccc2c(c1)C(=O)N(C1CCCCC1)C2=O do in these assays?
gsp antag: 22.4µM*; RXFP1 ag: -0.2%; RXFP1 antag: -11.4; gsp agonist: -37.6%

Results for CCOC(=O)c1sc(=NC(=O)c2ccc(Cl)s2)n(C)c1C ?
gsp antag: -24.5%; RXFP1 ag: 3.8%; RXFP1 antag: -6.8; gsp agonist: 2.6%[15.4 µM]

What do the screens show for `C=C(CN(C)C)C(=O)c1ccc(C)cc1C`?
gsp antag: 50.1µM*; RXFP1 antag: -80.8*; gsp agonist: 27.3%

Results for c1csc(-c2nnc(NC3CCCCC3)c3ccccc23)c1 ?
gsp antag: 39.8µM*; RXFP1 ag: -1.3%; RXFP1 antag: -26.9; gsp agonist: -8.7%

What do the screens show for `CCOC(=O)C(=CNc1cc(C)ccc1[N+](=O)[O-])C(=O)OCC`?
gsp antag: inconclusive; RXFP1 ag: -0.1%; RXFP1 antag: -7.0; gsp agonist: -11.6%

How did COC(=O)c1cc2c(s1)c1cnn(Cc3ccccc3F)c(=O)c1n2C do in these assays?
RXFP1 ag: 3.0%

How did O=C(O)CC/C(=C/c1cccc(NC(=O)c2ccccc2Cl)c1)c1nc2ccccc2s1 do in these assays?
gsp antag: inconclusive; RXFP1 antag: 8.1; gsp agonist: 11.1%
